These results are taken from PubChem BioAssay (EPA / NIEHS).

Records with an inconclusive call do not appear. Activity calls are given as the source filed them. How the source made its calls: active means hit-call score of the fitted dose curve at least 0.9, where 1 is the maximum; inconclusive means response in the unintended direction; inactive means score below 0.9.

Assay [1] is described as follows: ACEA_AR_agonist_AUC_viability: ACEA Biosciences xCELLigence Real-Time Cell Analysis on Androgen Receptor Agonism for Viability (AID 2283775).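 On AC50: viability read 80 hours after compound addition.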 Put shortly:
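22Rv1 cells; impedance growth kinetics; 8-pt 1:4 dilutions from 100 uM top final, ≤0.5% DMSO; n = 2; 80 h read; AUC viability, loss-of-signal vs DMSO.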

Assay [2] is described as follows: ACEA_AR_antagonist_AUC_viability: ACEA Biosciences xCELLigence Real-Time Cell Analysis on Androgen Receptor Antagonism for Viability (AID 2283776).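 Further: area under impedance growth curve at 80 h after dosing as viability; hits lower the growth signal relative to DMSO meaning cytotoxicity.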 Put shortly: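 22Rv1 human prostate cancer cells were seeded on electrode plates, monitored overnight, then exposed to eight 1:4 dilutions from 100 uM final. Impedance-based growth kinetics at 80 h gave an AUC viability endpoint normalized to DMSO.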

A short description of assay [3]: STM_H9_NormalizedViability: Cytotoxicity Assessment at 120 hours in the Stemina devTOX quickPredict H9 human embryonic stem cell (hESC)-based Assay (AID 2283784). Put shortly: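 Viability endpoint: background-corrected CellTiter-Fluor RFU expressed relative to the 0.1% DMSO mean on each plate. Undifferentiated H9 cells were treated with daily re-dosing and media change, and loss of signal was fitted.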

The subject of assay [4] is zebrafish Estrogen Receptor (ESR2B), gene 317733. Kind of assay: ATG_zfER2b_XSP1: Attagene TRANS-FACTORIAL Multi-Species (XSP1) HepG2 Assay for zebrafish Estrogen Receptor (ESR2B) (AID 2283773). In short, it runs like this:
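Multiplexed TRANS format in transfected HepG2 liver cells, chimeric NR-Gal4 from zebrafish ESR2B. 24 h dosing; medium contains 3 nM 6-alpha-fluorotestosterone. mRNA induction by RT-PCR/CE, positive direction vs DMSO.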

Assay [5] has as its system frog Estrogen Receptor (ESR1), gene 398734. Put plainly: ATG_frER1_XSP1: Attagene TRANS-FACTORIAL Multi-Species (XSP1) HepG2 Assay for frog Estrogen Receptor (ESR1) (AID 2283777). In short, it runs like this: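 Transient MRTU transfection, HepG2 (human liver); 24 h dosing, 3 nM 6α-fluorotestosterone co-added; RNA → RT-PCR → 6-FAM labeling → CE; upward activity vs DMSO.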

Assay [6] concerns zebrafish Estrogen Receptor (ESR2A), gene 317734. Kind of assay: ATG_zfER2a_XSP1: Attagene TRANS-FACTORIAL Multi-Species (XSP1) HepG2 Assay for zebrafish Estrogen Receptor (ESR2A) (AID 2283778). Put shortly:
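Transient transfection of HepG2 (human liver) with MRTU constructs; chemical dosing for 24 h; medium contained 3 nM 6-alpha-fluorotestosterone to partly stimulate AR. RT-PCR/CE fluorescence of reporter transcripts; positive direction vs DMSO.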

Assay [7] has as its target chicken Estrogen Receptor (ESR1), ESR1 (gene 396099) (UniProt P06212). Kind of assay: ATG_chERa_XSP1: Attagene TRANS-FACTORIAL Multi-Species (XSP1) HepG2 Assay for chicken Estrogen Receptor (ESR1) (AID 2283779). In short, it runs like this: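 Read-out: fluorescent reporter mRNA fragments resolved by capillary electrophoresis after RT-PCR and HpaI digestion. Transfected HepG2 cells carried chimeric NR-Gal4 constructs, were dosed 24 h with 3 nM 6-alpha-fluorotestosterone added, and activity was fitted upward relative to DMSO.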

Assay [8] concerns the target Estrogen receptor (Homo sapiens) (UniProt P03372). Put plainly: ATG_hERa_XSP1: Attagene TRANS-FACTORIAL Multi-Species (XSP1) HepG2 Assay for human Estrogen Receptor (ESR1) (AID 2283780). In short, it runs like this: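 Reporter transcripts from multiplexed GAL4-UAS units driven by NR-Gal4 chimeras in transiently transfected HepG2 were measured by RT-PCR with capillary electrophoresis 24 h post-dose, with 3 nM 6-alpha-fluorotestosterone present; gain-of-signal relative to DMSO.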

The target of assay [9] is Estrogen receptor beta (Homo sapiens) (UniProt Q92731). Kind of assay: ATG_hERb_XSP1: Attagene TRANS-FACTORIAL Multi-Species (XSP1) HepG2 Assay for human Estrogen Receptor (ESR2) (AID 2283788). Put shortly: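 Transient MRTU transfection of HepG2; ERβ–GAL4 TRANS format; 24 h dosing; 3 nM 6α-fluorotestosterone co-added; RNA → RT-PCR → 6-FAM primer extension → CE; activity vs DMSO.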
Estrogen receptor beta (Homo sapiens), sequence (Q92731 whole entry, looked up, the tested form may be a part): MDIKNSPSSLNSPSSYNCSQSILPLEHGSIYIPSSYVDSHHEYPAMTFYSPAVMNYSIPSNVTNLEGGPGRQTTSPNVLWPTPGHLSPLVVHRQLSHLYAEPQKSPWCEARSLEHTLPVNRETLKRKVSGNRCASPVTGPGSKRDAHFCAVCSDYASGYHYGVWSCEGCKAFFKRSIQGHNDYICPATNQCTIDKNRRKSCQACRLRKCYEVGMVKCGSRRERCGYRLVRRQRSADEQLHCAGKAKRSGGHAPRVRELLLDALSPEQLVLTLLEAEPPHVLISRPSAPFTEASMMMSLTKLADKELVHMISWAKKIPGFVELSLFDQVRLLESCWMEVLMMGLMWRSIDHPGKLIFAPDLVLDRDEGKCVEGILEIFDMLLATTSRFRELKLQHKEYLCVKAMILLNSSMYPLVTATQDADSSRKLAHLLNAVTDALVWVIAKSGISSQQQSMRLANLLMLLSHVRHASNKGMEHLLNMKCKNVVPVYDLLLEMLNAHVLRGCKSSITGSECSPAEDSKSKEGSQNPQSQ

A short description of assay [10]: ATG_M_06_XSP1: Attagene TRANS-FACTORIAL Multi-Species (XSP1) HepG2 Assay for M06 Transcription Factor (Internal Marker) (AID 2283790). Put shortly:
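This background-control readout tracks M06 reporter mRNA, measured by RT-PCR and capillary electrophoresis. HepG2 cells transiently carrying the GAL4-UAS reporter panel were dosed for 24 h with 3 nM 6-alpha-fluorotestosterone added for partial AR stimulation; increases were scored relative to DMSO.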

Assay [11] in a line: ATG_M_61_XSP1: Attagene TRANS-FACTORIAL Multi-Species (XSP1) HepG2 Assay for M61 Transcription Factor (Internal Marker) (AID 2283797). Put shortly: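 Background-control readout: reporter transcripts measured by RT-PCR and capillary electrophoresis 24 h after dosing transiently transfected HepG2 multi-reporter cells, with 3 nM 6-alpha-fluorotestosterone present. Fitted in the positive direction relative to DMSO.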

The target of assay [12] is Peroxisome proliferator-activated receptor gamma (Homo sapiens) (UniProt P37231). Put plainly: ATG_hPPARg_XSP1: Attagene TRANS-FACTORIAL Multi-Species (XSP1) HepG2 Assay for human Peroxisome Proliferator-activated Receptor gamma (PPARg) (AID 2283800). Put shortly: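 Reporter mRNA induction, measured by RT-PCR with capillary electrophoresis 24 h after dosing, scored as gain over DMSO. Transfected HepG2 cells express exogenous NR-Gal4 chimeras driving GAL4-UAS reporters; medium includes 3 nM 6-alpha-fluorotestosterone.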
Peroxisome proliferator-activated receptor gamma (Homo sapiens), sequence (P37231 whole entry, looked up, the tested form may be a part): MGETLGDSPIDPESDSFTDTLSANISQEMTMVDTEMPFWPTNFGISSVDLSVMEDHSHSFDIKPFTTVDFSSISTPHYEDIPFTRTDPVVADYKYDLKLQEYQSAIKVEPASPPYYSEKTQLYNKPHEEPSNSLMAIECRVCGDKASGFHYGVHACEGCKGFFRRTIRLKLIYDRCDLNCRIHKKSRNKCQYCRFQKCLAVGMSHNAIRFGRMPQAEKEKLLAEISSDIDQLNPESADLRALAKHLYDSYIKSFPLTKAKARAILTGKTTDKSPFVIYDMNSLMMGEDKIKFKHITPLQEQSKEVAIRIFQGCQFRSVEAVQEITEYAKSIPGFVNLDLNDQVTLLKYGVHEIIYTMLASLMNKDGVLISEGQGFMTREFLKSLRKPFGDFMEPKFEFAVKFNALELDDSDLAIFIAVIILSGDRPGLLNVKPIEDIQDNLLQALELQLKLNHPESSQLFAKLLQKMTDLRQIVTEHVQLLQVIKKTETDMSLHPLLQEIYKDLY

Assay [13] relates to zebrafish Peroxisome Proliferator-activated Receptor gamma (PPARg), gene 557037. Put plainly: ATG_zfPPARg_XSP1: Attagene TRANS-FACTORIAL Multi-Species (XSP1) HepG2 Assay for zebrafish Peroxisome Proliferator-activated Receptor gamma (PPARg) (AID 2283801). Put shortly: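 Trans-activation readout of chimeric zebrafish PPARg–GAL4 in transiently transfected human HepG2 cells, 24 h chemical exposure (medium includes 3 nM 6-alpha-fluorotestosterone). Reporter transcripts measured by RT-PCR and capillary electrophoresis, fitted as gain over DMSO.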

Assay [14] deals with mouse Peroxisome Proliferator-activated Receptor gamma (PPARg), Pparg (gene 19016) (UniProt P37238). Kind of assay: ATG_mPPARg_XSP1: Attagene TRANS-FACTORIAL Multi-Species (XSP1) HepG2 Assay for mouse Peroxisome Proliferator-activated Receptor gamma (PPARg) (AID 2283802). Put shortly: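 Readout is reporter mRNA induction, measured by RT-PCR with 6-FAM labelling, HpaI digestion and capillary electrophoresis, 24 h post-dose relative to DMSO. Transient multi-reporter transfection of human HepG2 with mouse PPARg–GAL4 fusion; 3 nM 6-alpha-fluorotestosterone included.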
mouse Peroxisome Proliferator-activated Receptor gamma (PPARg), Pparg (gene 19016), sequence (P37238 whole entry, looked up, the tested form may be a part): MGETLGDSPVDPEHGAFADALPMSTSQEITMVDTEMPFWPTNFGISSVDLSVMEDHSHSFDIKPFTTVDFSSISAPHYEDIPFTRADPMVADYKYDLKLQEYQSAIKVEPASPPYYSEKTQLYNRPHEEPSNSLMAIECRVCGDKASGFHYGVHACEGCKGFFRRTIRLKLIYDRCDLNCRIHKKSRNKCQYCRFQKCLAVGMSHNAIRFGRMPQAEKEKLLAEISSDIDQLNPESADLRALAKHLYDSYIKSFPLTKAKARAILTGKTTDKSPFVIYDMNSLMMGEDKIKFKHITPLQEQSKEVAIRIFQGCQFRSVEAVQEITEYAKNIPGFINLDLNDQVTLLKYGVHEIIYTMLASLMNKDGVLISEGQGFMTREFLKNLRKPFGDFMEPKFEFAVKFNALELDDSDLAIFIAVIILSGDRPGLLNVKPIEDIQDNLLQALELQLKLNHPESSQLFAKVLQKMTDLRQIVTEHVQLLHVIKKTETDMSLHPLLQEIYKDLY

A short description of assay [15]: ACEA_ER_AUC_viability: ACEA Biosciences xCELLigence Real-Time Cell Analysis on Estrogen Receptor Agonism for Viability (AID 2283782).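 Further: hit means loss of impedance signal meaning reduced cell growth or viability.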 Put shortly:
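Read-out: real-time electrical impedance (RT-CES) area under curve, loss of signal taken as reduced viability, normalized to DMSO baseline. T-47D cells, charcoal-stripped serum medium, compounds up to 100 uM final, continuous exposure, 80 h.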

Estrogen receptor (Homo sapiens), sequence (P03372 whole entry, looked up, the tested form may be a part): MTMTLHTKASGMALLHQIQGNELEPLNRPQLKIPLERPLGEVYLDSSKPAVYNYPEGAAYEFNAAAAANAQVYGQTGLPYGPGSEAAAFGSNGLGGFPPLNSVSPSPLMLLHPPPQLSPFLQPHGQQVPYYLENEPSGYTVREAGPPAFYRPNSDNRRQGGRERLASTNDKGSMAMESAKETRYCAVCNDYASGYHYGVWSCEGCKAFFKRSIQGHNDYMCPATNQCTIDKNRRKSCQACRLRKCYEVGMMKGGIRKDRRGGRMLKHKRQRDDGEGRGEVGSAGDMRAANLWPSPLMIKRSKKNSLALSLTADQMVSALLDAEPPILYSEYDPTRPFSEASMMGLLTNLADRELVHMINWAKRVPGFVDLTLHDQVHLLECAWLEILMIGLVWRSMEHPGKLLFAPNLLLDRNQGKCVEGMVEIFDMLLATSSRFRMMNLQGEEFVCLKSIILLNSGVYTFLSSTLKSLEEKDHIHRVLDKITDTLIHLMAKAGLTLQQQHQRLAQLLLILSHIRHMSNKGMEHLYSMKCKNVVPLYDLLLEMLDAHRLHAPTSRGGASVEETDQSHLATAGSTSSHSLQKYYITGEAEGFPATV
chicken Estrogen Receptor (ESR1), ESR1 (gene 396099), sequence (P06212 whole entry, looked up, the tested form may be a part): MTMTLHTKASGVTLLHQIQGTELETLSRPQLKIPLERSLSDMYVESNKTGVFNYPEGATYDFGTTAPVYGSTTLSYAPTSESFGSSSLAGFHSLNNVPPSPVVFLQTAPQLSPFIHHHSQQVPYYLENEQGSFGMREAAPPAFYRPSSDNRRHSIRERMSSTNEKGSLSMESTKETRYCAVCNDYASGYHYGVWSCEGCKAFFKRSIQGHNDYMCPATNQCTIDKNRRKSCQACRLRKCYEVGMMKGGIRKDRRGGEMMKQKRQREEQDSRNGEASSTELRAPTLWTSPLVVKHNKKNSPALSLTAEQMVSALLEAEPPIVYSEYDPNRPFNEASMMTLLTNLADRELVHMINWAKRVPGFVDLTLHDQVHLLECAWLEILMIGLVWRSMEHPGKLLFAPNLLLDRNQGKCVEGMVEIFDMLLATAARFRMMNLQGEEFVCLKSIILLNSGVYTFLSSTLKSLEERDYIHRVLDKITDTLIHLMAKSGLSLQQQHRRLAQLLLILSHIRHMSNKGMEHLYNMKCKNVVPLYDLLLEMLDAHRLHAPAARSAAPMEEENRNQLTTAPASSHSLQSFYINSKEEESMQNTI

Turning to `O=c1[nH]cnc2c1ncn2[C@H]1CC[C@@H](CO)O1`, the call in assay [1], in assay [2] and in assay [3] was inactive.
As to `c1ccc2cc3ccccc3cc2c1`, the result in assay [1] was inactive.
On to `O=S(=O)(O)c1ccc(N=Nc2c(O)ccc3cc(S(=O)(=O)O)ccc23)cc1`, for which the molecule was classed as inactive in assay [1].
Still for that read-out and setting: the result for `NC(N)=O` reads “inactive”.
`CC(C)CCCCCCOC(=O)C1CCCCC1C(=O)OCCCCCCC(C)C` (stereo not given): the molecule was called inactive in [1].
One may read the AC50 as the concentration at which the activity in the assay is half-maximal. As to `CCOc1ccc2[nH]cc(C(=O)NCc3ccccc3)c(=O)c2n1`, the AC50 in [1] is 26.1 µM (active).
`OCCNCCO`: the molecule was called inactive in [1].
Consider `CC(C)C(=O)Nc1ccc([N+](=O)[O-])c(C(F)(F)F)c1`, for which the outcome in assay [4], in assay [5], in [6], in assay [7], in [8] and in [9] was inactive. Further, the molecule was called inactive in assay [10], in [11] and in assay [13]. Further, the AC50 in assay [1] is 55.2 µM (active); in assay [3], 65.6 µM (active); in [12], 21.9 µM (active); in [14], 27.1 µM (active).
In the case of `CC(C)CC(C)O` (stereo not given), in [1], the result was inactive.
In the case of `O=C(O)c1cccc(C[C@@H]2COc3ccc(OCc4nc5cc(F)ccc5s4)cc3[C@@H]2O)c1`, the outcome in assay [1] and in [15] was inactive.
